In the library only some 2.9% were active in any assay of this set; here they are far more common.
PME-1 inh = PME-1 (human) inhibition | hit rate 0.53% among 320,000 | AID 2130 | Q9Y570 | recombinant PME-1, FP-Rh probe fluorescence polarization | inhibition, % at 5.9 µM;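 active = inhibition above the campaign mean of all compounds plus 3 SD, cut at about 26% in these data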;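 also: competitive labeling of PME-1 active site by serine hydrolase directed probe; 0% = PME-1 with DMSO and 100% = wells lacking PME-1 enzyme; inhibitors block probe labeling so polarization falls and inhibition rises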
PAFAH2 inh = PAFAH2 (human) inhibition. Q99487. recombinant PAFAH2, FP-rhodamine activity probe, fluorescence polarization. inhibition, % at 3.39 µM. hit rate 0.99% among 340,000;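 active = inhibition above the mean over all tested compounds plus 3 SD, cut at about 30% in these data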;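 also: inhibitors block probe labeling of enzyme so polarization drops; 0% = enzyme with DMSO and 100% = wells lacking PAFAH2 protein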
PAFAH1B3 FP inh = PAFAH1B3 (human) inhibition. Q15102. recombinant PAFAH1B3, FP-rhodamine probe, fluorescence polarization. inhibition, % at 3.39 µM. hit rate 0.28% among 340,000. AID 492972;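 active = inhibition above the screen-wide average of all tested compounds plus 3 SD, cut at about 25% in these data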;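 also: 0% = enzyme with DMSO only and 100% = wells lacking PAFAH1B3 protein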
Target sequence (Q15102 whole entry, looked up): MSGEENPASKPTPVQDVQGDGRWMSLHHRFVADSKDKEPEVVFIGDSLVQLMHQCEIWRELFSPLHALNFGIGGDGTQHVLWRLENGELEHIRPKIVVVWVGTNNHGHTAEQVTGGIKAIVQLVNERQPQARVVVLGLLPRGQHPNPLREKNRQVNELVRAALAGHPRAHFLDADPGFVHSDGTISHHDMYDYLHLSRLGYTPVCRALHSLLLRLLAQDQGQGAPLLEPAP
PAFAH1B2 inh = PAFAH1B2 (human) inhibition; recombinant PAFAH1B2, FP-rhodamine activity probe, fluorescence polarization; hit rate 1.2% among 340,000; P68402; inhibition, % at 3.39 µM; AID 492953;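 active = inhibition above the mean of all tested compounds plus 3 SD, cut at about 24% in these data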;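 also: 0% = enzyme with DMSO and 100% = wells lacking PAFAH1B2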
Fam108B inh = Fam108B inhibition, counter-screen for RBBP9 inhibitors; recombinant Fam108B, FP-Rh probe fluorescence polarization; inhibition, % at 9.51 µM; hit rate 0.33% among 300,000; AID 1947;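 active = inhibition above the screen mean inhibition plus 3 SD, computed separately per campaign, cut at about 18% in these data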;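 also: inhibitors lower polarization as less probe binds the enzyme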
pPAFAH inh = inhibitors of human plasma PAF acetylhydrolase (pPAFAH); Q13093; recombinant pPAFAH, FP-rhodamine probe fluorescence polarization; inhibition, % at 3.39 µM; hit rate 1.5% among 330,000; AID 463082;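 active = inhibition above the mean inhibition across the screen plus 3 SD, cut at about 25% in these data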;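 also: inhibitors block binding of the rhodamine activity-based probe so polarization drops; 0% = enzyme with DMSO and 100% = wells lacking pPAFAH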
Target sequence (Q13093 whole entry, looked up): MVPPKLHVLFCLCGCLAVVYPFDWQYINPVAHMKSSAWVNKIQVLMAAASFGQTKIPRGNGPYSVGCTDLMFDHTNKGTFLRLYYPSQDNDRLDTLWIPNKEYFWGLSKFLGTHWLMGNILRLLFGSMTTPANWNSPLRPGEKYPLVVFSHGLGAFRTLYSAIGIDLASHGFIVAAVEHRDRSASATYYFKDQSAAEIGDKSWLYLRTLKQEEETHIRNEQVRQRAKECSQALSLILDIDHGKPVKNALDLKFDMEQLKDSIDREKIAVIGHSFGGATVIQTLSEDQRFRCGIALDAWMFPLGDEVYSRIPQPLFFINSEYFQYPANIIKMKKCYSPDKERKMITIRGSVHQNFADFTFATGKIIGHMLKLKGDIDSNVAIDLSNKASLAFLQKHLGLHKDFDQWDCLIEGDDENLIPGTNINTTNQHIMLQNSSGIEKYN
PAFAH2 FP conf = PAFAH2 (human) inhibition, confirmed. hit rate 65% among 2,300. shares compounds with PAFAH2 inh. AID 493030. recombinant PAFAH2, FP-rhodamine activity probe, fluorescence polarization. inhibition, % at 3.39 µM;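 active = mean inhibition over three repeats above a set limit taken from the earlier primary screen, cut at about 30% in these data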;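 also: inhibitor blocks binding of rhodamine activity probe so polarization falls; 0% = enzyme with DMSO and 100% = wells lacking PAFAH2 protein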
Active calls of the source: *; / = not tested or not shown.

SMILES	PME-1 inh	PAFAH2 inh	PAFAH1B3 FP inh	PAFAH1B2 inh	Fam108B inh	pPAFAH inh	PAFAH2 FP conf
O=[N+]([O-])c1cccc(S(=O)(=O)Nc2nc3ccccc3nc2Nc2cccc(S(=O)(=O)N3CCCCC3)c2)c1	/	44.5*	7.8	21.0	/	/	12.7
Cc1ccc(C(=O)Nc2ccc3c(c2)OCO3)o1	-4.7	-1.2	4.9	-0.7	-1.6	3.4	/
CCCC(Oc1ccc(Br)cc1)c1nc2c3cc(OC)c(OC)cc3nc(=S)n2[nH]1 (stereo unspecified)	-2.5	33.0*	13.4	14.7	3.7	10.2	21.5
CSc1ccc(C=NNc2ccc(S(=O)(=O)Nc3ccccc3C(=O)O)cc2[N+](=O)[O-])cc1	/	19.7	14.4	8.9	/	22.3	/
CC(=O)Nc1ccc(C(=O)OCC(=O)NCc2cccs2)cc1	7.7	71.8*	0.6	-5.7	/	1.2	38.2*
COc1ccc(N2CCN(C(=O)c3cn(Cc4ccccc4)nc3-c3cccnc3)CC2)cc1	2.2	-1.1	7.3	-1.6	/	0.7	/
COc1ccccc1NC(=O)COC(=O)/C=C/c1ccc(OC)c(OC)c1	/	37.0*	8.0	5.4	/	3.6	21.8
O=C(Nc1cccc(C(F)(F)F)c1)C1C2CC3OC(=O)C1C3C2 (stereo unspecified)	-1.5	-18.0	4.7	4.0	-3.5	4.3	/
CNC(=O)COC(=O)c1ccc(OCC(=O)Nc2ccccc2OC)c(OC)c1	-13.9	3.4	5.5	4.4	0.1	-6.9	/
N#Cc1ccc(CSc2nnc(NC(=O)C3CC(=O)N(c4ccc5c(c4)OCCO5)C3)s2)cc1 (stereo unspecified)	12.6	-1.7	12.2	0.6	2.6	9.5	/
N#CC(C#N)=Cc1ccccc1OCc1ccccc1	-1.7	/	/	/	-4.0	7.3	/
CCOC(=O)c1c(NC(=O)C2CC(Cl)=CCC2C(=O)O)sc2c1CCCCC2 (stereo unspecified)	6.7	38.4*	18.4	6.7	-1.6	14.5	27.6
Cc1ccc(NC(=O)CC(=O)Nc2ccc(C)c(C)c2)cc1C	-11.3	-7.9	5.2	2.1	-8.8	2.0	/
CCCCC(=O)Nc1nc(C)c(-c2csc(Nc3ccccc3OC)n2)s1	16.5	-0.6	6.5	9.2	5.1	17.4	/
C=CCNC(=O)c1onc(CSc2ccccc2CC)c1C(=O)O	-0.6	48.7*	3.3	11.3	-2.8	3.0	36.4*
CCN(CC)c1ccc(C(=O)OCC(=O)Nc2ncccn2)cc1	/	76.9*	9.0	6.3	/	24.4	70.0*
COc1cc2nc(COc3ccccc3[N+](=O)[O-])oc(=O)c2cc1OC	-8.6	50.5*	5.5	0.6	3.7	4.9	69.0*
Cc1cc(/C=C2\SC(=S)N(Cc3ccco3)C2=O)c(C)n1-c1cccnc1	/	5.6	4.7	7.2	/	/	/
COc1ccc(NC(=O)Nc2ccc3c(c2)C(=O)N([C@@H](C)CO)C[C@@H](C)[C@@H](CN(C)S(=O)(=O)c2cn(C)cn2)O3)cc1	/	6.8	9.9	2.0	/	-8.0	/
O=S(=O)(c1ccc(-c2csc(Nc3ccc(Br)cc3)n2)cc1)N1CCCC1	37.6*	30.3*	6.4	1.0	8.9	23.9	-1.8
CC1CCN(C(=O)COC(=O)CCC(=O)c2ccc(Cl)cc2)CC1	/	4.5	8.3	4.5	/	18.4	/
Cc1ccc(S(=O)(=O)N2CCN(C(=O)c3ccc(N4CCC(C)CC4)c([N+](=O)[O-])c3)CC2)cc1	/	7.2	1.2	3.7	/	/	/
Cc1nc2ccccn2c1C(=O)/C=C/c1ccc(F)cc1	-2.9	-8.0	-0.6	-1.4	2.0	-6.3	/
O=C(/C=C/c1ccc(Cl)cc1Cl)c1ccc[nH]1	-3.1	-9.6	4.3	-4.3	-3.5	4.5	/
Cn1c(=O)c2nc3ccccc3nc2n(C)c1=O	2.2	2.2	9.8	4.5	-1.6	3.1	/
SMILES	PME-1 inh	PAFAH2 inh	PAFAH1B3 FP inh	PAFAH1B2 inh	Fam108B inh	pPAFAH inh	PAFAH2 FP conf
O=C(COC(=O)c1ccco1)Nc1cccc(Br)c1	-10.5	90.9*	5.6	-3.0	2.4	3.7	67.7*
Cc1ccc(S(=O)(=O)N2CCOCC2)cc1NC(=O)COC(=O)c1ccc(Br)cc1	/	41.7*	7.7	-1.8	/	16.1	30.6*
CCc1cc(=O)[nH]c(SCc2cccc3ccccc23)n1	1.0	61.5*	4.9	6.7	0.8	2.5	51.4*
O=C(COC(=O)c1ccccc1Br)Nc1ccc(F)cc1	-5.0	76.1*	5.1	5.4	0.0	11.9	69.6*
COc1ccc(C(=O)NNC(=S)NC(=O)c2ccco2)cc1	7.0	-15.5	-4.1	4.3	-0.1	0.9	/
COC(=O)Cc1cn(-c2ncc(C(F)(F)F)cc2Cl)c2ccccc12	-4.3	-0.8	-11.2	1.3	-4.2	2.0	/
COc1cc(N)c(Cl)cc1C(=O)OCC(=O)NC1CCCC1	1.2	47.6*	8.2	6.6	-1.9	5.4	33.5*
N#CCC(=O)Nc1ccccc1C(=O)O	-2.0	3.6	-2.5	3.6	1.3	-2.7	/
CN1CCN(S(=O)(=O)c2cccc(C(=O)Nc3sccc3C(N)=O)c2)CC1	-0.2	3.1	14.6	9.2	/	12.1	/
c1ccc2[nH]c(-c3ccc4c(c3)OCO4)nc2c1	1.5	/	/	/	-1.0	4.2	/
CC(C)(C)C(=O)OC/C(N)=N/OC(=O)c1ccccc1	-3.5	43.9*	12.2	3.8	-2.1	7.2	71.4*
O=C(NC(=O)c1ccccc1O)c1ccc2c(c1)CCO2	-0.7	3.7	5.1	1.5	-0.2	1.0	/
Cc1ccc(C(=O)OCC(=O)NCc2ccco2)cc1	2.7	45.4*	1.7	1.2	-4.5	3.0	37.2*
Cc1nn(-c2ccccc2)c(C)c1C(=O)OCC(=O)Nc1cccc(S(N)(=O)=O)c1	-7.5	1.1	14.7	-1.6	/	-0.8	/
NS(=O)(=O)c1cccc(NC(=O)COC(=O)c2ccccc2SCC(=O)N2CCCC2)c1	/	40.2*	16.6	0.7	/	3.3	35.5*
O=C(COC(=O)c1cc(Br)ccc1O)Nc1ccc2c(c1)OCO2	-5.7	36.8*	-1.4	2.3	/	4.7	17.7
CC(C)c1nc(SCC(=O)Nc2cccc3ccccc23)n[nH]1	/	0.7	1.2	8.6	/	3.5	/
O=C(COC(=O)c1ccc(Br)cc1)NCCC1=CCCCC1	-4.1	31.0*	8.5	3.4	8.8	18.6	31.6*
O=Nc1ccc(O)c2ncccc12	20.7	10.0	8.0	9.7	3.0	6.0	/
N/C(Cc1ccc([N+](=O)[O-])cc1)=N\OC(=O)c1ccc2ccccc2c1	-2.6	61.9*	8.1	-0.3	-4.1	20.5	53.7*
CCc1ccccc1NC(=O)COC(=O)C1C2CC3OC(=O)C1C3C2 (stereo unspecified)	2.8	39.6*	5.3	1.5	1.6	0.1	30.8*
CC1=NN(c2ccccc2)C(=O)/C1=C/C=C/c1ccccc1	16.2	10.0	11.9	11.2	6.9	2.0	/

Screening results deposited in PubChem BioAssay by The Scripps Research Institute Molecular Screening Center.
